# The whole screen tested about 1,200 compounds, of which about 30 (2%) were called active. Roughly 23% stayed inconclusive and do not appear here. The call rests on the fitted dose curve; in most records, active means well fitted inhibition curve with a large enough effect; inconclusive means small, poorly fitted or top-dose-only effect; inactive means flat fitted curve, though single readings scatter. Shown is part of a subset that was picked to be rich in actives.
# Target: Single-stranded DNA cytosine deaminase (Homo sapiens) (UniProt Q9GZX7)
# Sequence (Q9GZX7 whole entry, looked up): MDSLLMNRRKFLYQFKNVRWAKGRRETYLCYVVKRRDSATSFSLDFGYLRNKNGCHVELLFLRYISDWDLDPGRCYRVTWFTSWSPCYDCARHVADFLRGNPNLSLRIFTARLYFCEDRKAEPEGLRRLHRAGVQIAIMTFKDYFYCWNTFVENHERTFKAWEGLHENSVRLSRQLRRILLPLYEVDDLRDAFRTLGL
# Assay: Confirmatory qHTS assay for inhibitors of Activation Induced Cytidine Deaminase (AID): AID signals
# Settings: recombinant AID, FRET deamination/UDG coupled fluorescence, 4 h; series mostly up to 115 µM; activity, negative = inhibition: at the top concentration
# Outline: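 Read 1 (AID) was measured at 540 ex/590 em after a 30 min NaOH step. The reaction was AID (1 uM, 4/3x stock) with UDG, compound at final 7.32 nM - 114 uM for 10 min, then DJC20/DJC23 substrate for 4 hr at room temperature. A UDG read at 560/665 serves as counterscreen.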
# On the % scale 0 is the no-effect control and ±100 the full control effect; potency means the concentration at half of the fitted maximal effect.
Structure (SMILES),"activity, negative = inhibition",Potency
O=C(c1noc2c1CCCCC2)N1CCN(c2ccc(Cl)cc2)CC1,-0.744% (inactive),–
Cc1cccc(Cn2c(=O)n3nc(-c4ccccc4)nc3c3ccccc32)c1,-4.38% (inactive),–
Cc1cccc(C)c1OCC(=O)N(Cc1ccco1)Cc1ccco1,-0.167% (inactive),–
Cc1ccc(Cc2c(C)nc3nc(SCC(=O)NC(C)c4ccccc4)nn3c2C)cc1 (stereo not given),-6.04% (inactive),–
COc1cccc(-c2nc(CS(=O)CC(=O)N3CCN(c4cccc(C(F)(F)F)c4)CC3)c(C)o2)c1 (stereo not given),-23.9% (inactive),–
CCC(Sc1nc2c(sc3ccccc32)c(=O)n1CCc1ccc(OC)c(OC)c1)C(=O)N(CC)CC (stereo not given),-18.2% (inactive),–
Cc1cccc(C(=O)Nc2sc3c(c2C(=O)O)CCCC3)c1,-16.9% (inactive),–
O=c1cc2nc(-c3cccs3)nc(SCCOc3ccc(Cl)cc3)n2[nH]1,-10.7% (inactive),–
Nc1ccc2oc(Cc3ccc(Cl)cc3)nc2c1,24.6% (inactive),–
Cc1ccc2nc(Cl)c3cc(C(=O)N4CCCCC4C)sc3c2c1 (stereo not given),-7.66% (inactive),–
Cc1ccc2nc(Cl)c3cc(C(=O)N4CCCC(C)C4)sc3c2c1 (stereo not given),-2.34% (inactive),–
Cc1cc2c(cc3c(SCc4cccc(Cl)c4)nnc(C)n32)o1,0.875% (inactive),–
CCCCCCCCc1ccc(-c2ccc(C(=O)O)cc2)cc1,–,35.5 µM (active)
CCc1ccc2c(c1)c(=O)c(S(=O)(=O)c1ccc(Cl)cc1)cn2CC,-7.45% (inactive),–
CCc1ccc(CNC(=O)c2cnc3sc(N(CC)CC)nn3c2=O)cc1,-15.7% (inactive),–
CCOC(=O)C1=C(CN(CC)Cc2ccccc2)NC(=O)NC1c1ccc(Cl)cc1 (stereo not given),-14% (inactive),–
CC(C)(C)c1ccc(C(=O)N2CCCC(c3nc4c(nnn4Cc4cccc(F)c4)c(=O)[nH]3)C2)cc1 (stereo not given),-4.66% (inactive),–
Cc1ccc(-c2ccc(=O)n(CC(=O)Nc3ccc(C)cc3Cl)n2)cc1,-24.2% (inactive),–
CCn1c(SCc2ccc(F)cc2Cl)nc(=O)c2c(C(=O)OC)cc(C3CC3)nc21,-28.3% (inactive),–
CC(=O)c1ccc(NC(=O)C2CCN(c3nnc(C)c4c(C)n(-c5ccccc5)nc34)CC2)cc1,-29.1% (inactive),–
CCN(CC)CCNC(=O)c1ccc2c(=O)n3nc(Nc4ccccc4)sc3nc2c1,-15.6% (inactive),–
N#C/C(=C\c1ccc(-c2cc(Cl)ccc2Cl)o1)C(=O)Nc1cccc2ncccc12,-28.6% (inactive),–
COc1ccc(C(=O)c2sc3nc4c(c(C(F)(F)F)c3c2N)CN(C(C)=O)CC4)cc1OC,6.76% (inactive),–

Structure (SMILES),"activity, negative = inhibition",Potency
CCc1cccc(-n2c(C)nc3c(cnn3-c3ccc(C)c(C)c3)c2=O)c1,-7.64% (inactive),–
Cc1ccc(C)c(N2CCN(C(=O)Cn3nc(Cc4cccnc4)c4ccccc4c3=O)CC2)c1,-7.71% (inactive),–
COc1ccc2c(c1)Cc1sc(NC(=O)c3cccc(C)c3)nc1-2,-15.7% (inactive),–
O=C(NCCc1ccc(Cl)cc1)c1ccc2c(c1)N(Cc1ccc(Cl)cc1)C(=O)CS2,-4.7% (inactive),–
Cc1ccc(C)c(CN2C(=O)c3ccccc3S(=O)c3ccc(C(=O)N4CCC(C)CC4)cc32)c1 (stereo not given),-10.6% (inactive),–
C=Cc1ccc(CSc2nc(-c3ccc(OC)cc3)nc3c2Cc2c(CO)cnc(C)c2O3)cc1,-8.87% (inactive),–
CCOC(=O)CSc1nnc2n(-c3ccccc3)c(=O)c3c4c(sc3n12)CC(C(C)(C)C)CC4 (stereo not given),-11.7% (inactive),–
CCc1nn(CCCC(=O)N2CCN(c3cc(Cl)ccc3C)CC2)c(=O)c2cc3occc3n12,-25% (inactive),–
CCCCCn1c(CCCNC(=O)c2cccc(C)c2)nc2ccccc21,-19.1% (inactive),–
CCN(CC)c1cc(C)c2cc(NC(=O)c3cccc(OC)c3)ccc2n1,-9.48% (inactive),–
COc1ccccc1C(=O)NCCn1cc(SCc2ccccc2Cl)c2ccccc21,-0.695% (inactive),–
N#C/C(=C\c1ccc(-c2ccc(Cl)c(C(=O)O)c2)o1)c1nc2ccccc2[nH]1,-24.3% (inactive),–
Cc1nc2c(-c3ccccc3)c(C)nn2c(C)c1CCC(=O)N1CCN(c2ccccc2)CC1,-7.22% (inactive),–
C=CCc1ccccc1OCCSc1nc(-c2ccc(C(C)(C)C)cc2)nc2cc(=O)[nH]n12,-11.2% (inactive),–
CCc1ccc(NS(=O)(=O)c2ccc3oc(=O)c4ncn(CC)c4c3c2)cc1,-15.8% (inactive),–
O=C(NCCn1cc(SCc2cccc(F)c2)c2ccccc21)c1cccc(C(F)(F)F)c1,2.49% (inactive),–
COc1ccccc1CNC(=O)c1cnn2c(C)c(Cc3ccc(F)cc3)c(C)nc12,-10.8% (inactive),–
COc1ccc(C(=O)NCC(c2cccnc2)N2CCc3ccccc32)cc1 (stereo not given),1.56% (inactive),–
Cc1cccc(C)c1NC(=O)CS(=O)(=O)c1nc(-c2ccc(Cl)cc2)cn1-c1ccccc1,-7.27% (inactive),–
C[N+](C)(CCCCCC[N+](C)(C)CCCN1C(=O)c2cccc3cccc(c23)C1=O)CCCN1C(=O)c2cccc3cccc(c23)C1=O,–,5.01 µM (active)
O=C(Cc1ccccc1F)N1CCC(c2nc3c(nnn3Cc3cccc(Cl)c3)c(=O)[nH]2)CC1,-11.7% (inactive),–
CN(C)CCNc1ncnc2c1cnn2-c1cccc(Cl)c1,-20.9% (inactive),–
CCc1ccc(CN(Cc2ccco2)C(=O)c2ccc(C)cc2)cc1,1.83% (inactive),–

Structure (SMILES),"activity, negative = inhibition",Potency
O=C(CCCCCn1c(=O)[nH]c2ccccc2c1=O)NCc1ccc(Cl)cc1,9.51% (inactive),–
COc1ccc(CCN2CCC(CNC(=O)c3cnn(-c4cccc(Cl)c4)c3C3CCN(C(=O)OC(C)(C)C)CC3)CC2)cc1,–,31.6 µM (active)
CCC1CCCCN1C(=O)CSc1nc2c([nH]c3ccccc32)c(=O)n1-c1cccc(OC)c1 (stereo not given),-12.2% (inactive),–
CCCN(CCC)C(=O)Cn1c(=O)n(Cc2ccc(C(=O)NCCc3ccc(OC)c(OC)c3)cc2)c(=O)c2ccccc21,-3.63% (inactive),–
Cc1c(C)n(C)c2ccc(C(=O)N3CCN(c4ccccc4)CC3)cc12,0.494% (inactive),–
CC(=O)O[C@H]1C[C@@H]2CC[C@@H]3[C@H](CC[C@@]4(C)[C@H]3C[C@H]([N+]3(C)CCCCC3)[C@@H]4OC(C)=O)[C@@]2(C)C[C@@H]1[N+]1(C)CCCCC1,–,17.8 µM (active)
Cc1ccc(S(=O)(=O)N2CCCC2C(=O)Nc2ccc(Br)cc2)cc1 (stereo not given),-1.15% (inactive),–
Cc1ccc(C)c(C(=O)N2CCC(c3nc4c(nnn4Cc4ccccc4)c(=O)[nH]3)CC2)c1,-19.8% (inactive),–
CCn1cc(C(=O)NCCCOC(C)C)c(=O)c2cc(S(=O)(=O)N(C)C3CCCCC3)ccc21,-14.5% (inactive),–
Cc1ccc(C)c(N2CCN(C(=O)c3ccc4c(c3)N(Cc3ccc(F)cc3)C(=O)c3ccccc3S4=O)CC2)c1 (stereo not given),-0.614% (inactive),–
CCN1C(=O)c2ccccc2S(=O)c2ccc(C(=O)N3CCN(c4cccc(C)c4)C(C)C3)cc21 (stereo not given),-22.1% (inactive),–
CN(c1ncnc2onc(-c3cccc(Cl)c3)c12)C1CCCCC1,-20.3% (inactive),–
Cc1cc2c(cc3c(SCc4ccc(Cl)cc4)nnc(C)n32)o1,-7.73% (inactive),–
Cc1ccc(C)c(N(C)C(=O)C2CCN(c3ncnc4c3nc3n4CCCCC3)CC2)c1,-0.379% (inactive),–
Cc1cccc(N2CCN(C(=O)C3CCN(c4ncnc5c4nc4n5CCCCC4)CC3)CC2)c1C,-17.9% (inactive),–
CCn1cc2nc(SCC(=O)Nc3ccccc3C(F)(F)F)n(Cc3ccc(C)cc3)c(=O)c2n1,-22.9% (inactive),–
OCC1O[C@H]([S-])[C@H](O)[C@@H](O)[C@@H]1O.[Au+] (stereo not given in full),–,12.6 µM (active)
Cc1cccc(CCNc2ncnc3onc(-c4ccc(Cl)cc4)c23)c1,2.28% (inactive),–
CCc1ccc(CNC(=O)C(CC)n2nc(C)c3c(C)n(-c4ccccc4)nc3c2=O)cc1 (stereo not given),-18.2% (inactive),–
Cc1cc2c(C(C)C)c(O)c(O)c(C=O)c2c(O)c1-c1c(C)cc2c(C(C)C)c(O)c(O)c(C=O)c2c1O,–,31.6 µM (active)
Cn1nc(-c2ccc(C(=O)Nc3ccc(F)cc3)cc2)c2ccccc2c1=O,-28.5% (inactive),–
Cc1ccc(C)c(N2CCN(CCCNc3ncnc4onc(-c5ccc(Cl)cc5)c34)CC2)c1,-2.73% (inactive),–
CC(C)(C)OC(=O)N1CCC(c2c(C(=O)NCCN3CCC(Cc4ccccc4)CC3)cnn2-c2ccccc2)CC1,-19.5% (inactive),–

Structure (SMILES),"activity, negative = inhibition",Potency
COc1ccc(C(=O)Nc2nc3n(n2)C(c2ccc(Cl)cc2)C=C(c2ccccc2)N3)cc1OC (stereo not given),-25.4% (inactive),–
CCOc1ccc(CN2CCc3nc(Nc4ccc(OC)cc4OC)ncc3C2)cc1,-2.62% (inactive),–
Cc1ccc(Cl)cc1N1CCN(C(=O)c2ccc(C)c(-n3c(C)nc4cccnc43)c2)CC1,-6.99% (inactive),–
Cn1c(=O)c2c(-c3ccc(Br)cc3)n(CCc3ccccc3)cc2n(C)c1=O,-16.2% (inactive),–
COc1ccc(S(=O)(=O)N(CC(=O)NC(C)c2ccccc2)c2ccc(C)cc2)cc1OC (stereo not given),1.71% (inactive),–
Cc1ccc(C)c(N2CCN(C(=O)c3cccn3-c3nnc(N4CCCCC4)s3)CC2)c1,-19.7% (inactive),–
COc1ccc(OC)c(Nc2sc(C(=O)c3ccccc3)c(N)c2S(=O)(=O)c2ccccc2)c1,-2.04% (inactive),–
Cc1ccc(C)c(N2CCN(C(=O)c3ccc(CS(=O)(=O)c4ccc(Br)cc4)o3)CC2)c1,-8.36% (inactive),–
COC(=O)c1ccc(Cl)cc1NC(=O)Nc1nnc(N(C)Cc2ccccc2)s1,-11.9% (inactive),–
Cc1cccc(N2CCN(C(=O)C3CCCN(C(=O)c4cc5sccc5n4C)C3)CC2)c1C (stereo not given),-19.6% (inactive),–
CCOc1ccc(CCNC(=O)c2nc(-c3cccc(F)c3)n3c2CCCCC3)cc1OCC,-12% (inactive),–
CCCCC1CCC(CCCC(C)CCC(=O)O)CC1 (stereo not given),–,35.5 µM (active)
Cc1cccc(N(CC(=O)NCCSCc2cccc(Cl)c2)S(=O)(=O)c2ccccc2)c1C,-3.57% (inactive),–
CCc1ccc(OCC(=O)N(Cc2ccc(C(C)C)cc2)C2CCS(=O)(=O)C2)cc1 (stereo not given),-7.21% (inactive),–
Cc1ccc(C)c(Cn2c(=O)n(CC3CCC(C(=O)N4CCOCC4)CC3)c(=O)c3sccc32)c1 (stereo not given),-4.69% (inactive),–
O=C(CSc1nc2ccccc2nc1Cc1ccccc1)Nc1ccccc1C(F)(F)F,1.65% (inactive),–
CCOC(=O)C1=C(CN2CCN(c3cc(C)ccc3C)CC2)NC(=O)NC1c1ccccc1 (stereo not given),-4.99% (inactive),–
O=C(CSc1nc(-c2ccc(F)cc2)nc2c1Cc1ccccc1O2)Nc1cccc(C(=O)O)c1,–,31.6 µM (active)
Cc1ccc(NC(=O)CSc2ncc(S(=O)(=O)c3ccc(C(C)C)cc3)c(=O)[nH]2)cc1C,–,31.6 µM (active)
CC1=C(C(=O)NCc2cccc(Cl)c2)C2(CCCCCC2)OC1=O,1.97% (inactive),–
COc1ccc(NCc2nc3ccccc3n2CCOc2ccccc2C)cc1,-11.3% (inactive),–
